Bioassay records from PubChem BioAssay.
An excerpt weighted towards active compounds, which were near 1.8% of everything screened.
PKD1 kinase inh: PKD1 (human) kinase inhibition | PKD1 kinase fluorescence polarization assay | inhibition, % (concentration not given with the values) | 200,000 tested, 0.056% active | AID 797
LANA-H2B inh: blocks KSHV LANA binding to histone H2A/H2B. Q9QR71. cell-free LANA-H2A/H2B peptide, fluorescence polarization. inhibition, % (test concentration not listed). 320,000 tested, 0.6% active. AID 2629; in the data active = inhibition mostly above about 10%, no sharp cut-off; inactive = mostly below about 6.7%
VLA-4 inh: inhibition in a human VLA-4 binding assay. P13612. 330,000 tested, 0.2% active. VLA-4 expressing cells, ligand binding flow cytometry. inhibition, % (about 7 µM as worked out from the volumes in the protocol)
Pemphigus Ab inh: inhibitors of pemphigus antibody binding to human desmoglein-3. P32926. DSG3-coupled beads, scFv-anti-DSG3-GFP binding, flow cytometry; stronger effect = lower value. binding (percent of control), % at 10 µM. 310,000 tested, 0.48% active. AID 588358;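 active = binding more than 3 SD below its plate's average and above zero; inconclusive = below that plate limit but binding exactly zero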;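 note: hits lower antibody fragment binding to DSG3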
GRK2 inh: blocks RNA aptamer binding to human GRK2; bead flow cytometry, FAM-aptamer displacement from GRK2; inhibition of aptamer binding, % at 10 µM; 330,000 tested, 0.59% active;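 active = inhibition of aptamer binding above 40%, roughly 3 SD of noise, on plates passing a quality check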;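 note: median bead fluorescence of bound FAM aptamer so fluorescent compounds give negative values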
HDAC3 inhib: human HDAC3 inhibition. recombinant HDAC3, fluorogenic peptide/trypsin coupled, fluorescence. O15379. inhibition, % at 8.3 µM. 320,000 tested, 0.15% active. AID 2718; in the data active = inhibition above about 26%, passing the limit was not always enough; inconclusive = no clear call, values can overlap the other calls
Target sequence (O15379 whole entry, looked up): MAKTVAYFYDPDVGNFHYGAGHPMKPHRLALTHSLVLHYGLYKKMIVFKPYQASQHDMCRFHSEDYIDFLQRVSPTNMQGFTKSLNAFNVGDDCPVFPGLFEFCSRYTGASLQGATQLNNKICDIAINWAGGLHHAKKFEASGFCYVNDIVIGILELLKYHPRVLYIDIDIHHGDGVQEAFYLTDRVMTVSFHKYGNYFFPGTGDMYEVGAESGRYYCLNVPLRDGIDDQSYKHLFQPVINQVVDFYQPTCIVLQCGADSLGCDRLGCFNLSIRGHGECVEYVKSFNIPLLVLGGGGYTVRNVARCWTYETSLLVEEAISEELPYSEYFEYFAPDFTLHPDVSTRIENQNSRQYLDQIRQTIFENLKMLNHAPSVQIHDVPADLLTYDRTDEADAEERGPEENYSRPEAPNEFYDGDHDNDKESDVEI
Each line names hits and unclear results; the compound was inactive in the other large screens. Cut-off read from the data, not from the text of the source, unless noted: active = inhibition above about 50%; inactive = the rest.

COc1cccc(NC(=O)CN(C)C(C)C(=O)NC(C)c2ccc(Cl)cc2Cl)c1 (centres undefined)	none (no result: PKD1 kinase inh, LANA-H2B inh, VLA-4 inh, GRK2 inh, HDAC3 inhib)
O=C(NCCc1ccccc1)C1CC(=O)N(C2CCCC2)C1 (centres undefined)	none (no result: PKD1 kinase inh)
Cc1onc(-c2ccccc2)c1C(=O)N1CCN(c2ccc([N+](=O)[O-])cc2)CC1	LANA-H2B inh 16 (no result: PKD1 kinase inh)
COCCNc1nc(-c2cc(C)n(CCc3ccc(OC)cc3)c2C)cs1	Pemphigus Ab inh 88.9
COc1cc(/C=C2\SC(=Nc3ccc(O)cc3)NC2=O)cc(OC)c1O	LANA-H2B inh 11
CCN(CC(=O)Nc1ccc(NC(C)=O)cc1)C(=O)c1ccc2c(c1)OCO2	LANA-H2B inh 22.1 (no result: PKD1 kinase inh)
COc1ccc(C(=O)N(C)C2(C)CCS(=O)(=O)C2)cc1OC (centres undefined)	none (no result: PKD1 kinase inh)
CCCCCn1c(=S)[nH]c2ncccc2c1=O	none
CN(CCC1CCOCC1)C(=O)CC1C(=O)NCCN1Cc1c(F)cccc1Cl (centres undefined)	LANA-H2B inh 40 (no result: PKD1 kinase inh)
CCCCNC(=O)C(CC)(ONc1ccccc1C(F)(F)F)c1ccccc1OC (centres undefined)	none (no result: PKD1 kinase inh)
CCc1cc2c(=O)n(Cc3ccccc3)c(SC3CCOC3=O)nc2s1 (centres undefined)	none
Cc1cc(C)nc(SCC(=O)c2ccc(F)cc2F)n1	none (no result: PKD1 kinase inh)
Cc1ccc(C2(c3ccccc3)NC(=O)N(CC(=O)NC3(C#N)CCCC3)C2=O)cc1C (centres undefined)	LANA-H2B inh active (no result: PKD1 kinase inh)
CC(C)C[C@H](NC(=O)c1nc[nH]c1C(=O)NCc1ccc(CNC(=O)OC(C)(C)C)cc1)C(=O)OC(C)(C)C	HDAC3 inhib 35 (no result: PKD1 kinase inh)
COc1ccc(N2C(=O)CSC2c2ccccc2[N+](=O)[O-])cc1 (centres undefined)	LANA-H2B inh active
CCOc1ccc(-c2nc3scc(-c4cccs4)c3c(=O)[nH]2)cc1	Pemphigus Ab inh 70.7
CC(C)C[C@H](NC(=O)c1nc[nH]c1C(=O)NCc1ccccc1)C(=O)OC(C)(C)C	HDAC3 inhib 40
O=C(O)c1cccc(S(=O)(=O)NCCc2ccccc2)c1	none
COc1ccc(-c2c(O)c(C#N)c(-c3ccccc3)n(-c3ccc(OC)cc3)c2=O)cc1	GRK2 inh 97
O=C(COC(=O)[C@@H]1CCCN1S(=O)(=O)c1ccccc1F)NCc1ccc2c(c1)OCO2	none (no result: PKD1 kinase inh)
CCN(CC(=O)Nc1ccc(NC(C)=O)cc1)C(=O)c1ccc2c(c1)OCCO2	none (no result: PKD1 kinase inh)
CCN(CC)c1ccc(S(=O)(=O)N2CCOCC2)cc1NC(=O)Cn1nc(C)c([N+](=O)[O-])c1C	none (no result: PKD1 kinase inh)
O=C1OC2(c3ccccc31)c1cc(I)c(O)c(I)c1Oc1c2cc(I)c(O)c1I	GRK2 inh 76 (no result: PKD1 kinase inh, Pemphigus Ab inh)
Cc1cnc(C(=O)OCC(=O)c2ccccc2)cn1	none (no result: PKD1 kinase inh)
O=C(NCC1CCCO1)C1CCN(S(=O)(=O)c2cc(Cl)ccc2Cl)CC1 (centres undefined)	LANA-H2B inh 13, Pemphigus Ab inh inconclusive (no result: PKD1 kinase inh)
CCCc1cc(NC(=O)CCl)n(-c2ccccc2)n1	none
CCn1c(CSc2nnc(-c3cccnc3)n2-c2ccccc2C)nc2cc(C(=O)O)ccc21	LANA-H2B inh 18 (no result: Pemphigus Ab inh)
CSc1ccc(CNC(=O)Cc2ccc(NC(=O)C3=C(C)OCCS3)cc2)cc1	Pemphigus Ab inh 54 (no result: PKD1 kinase inh)
O=C(O)c1cccc(S(=O)(=O)Nc2ccccc2C(=O)NCCc2ccccc2)c1	Pemphigus Ab inh 17 (no result: PKD1 kinase inh)
O=C(O)c1cn(Cc2ccccc2)c2ccc(Cl)cc2c1=O	none (no result: PKD1 kinase inh)
CC1CCCCC12NC(=O)N(CC(=O)Nc1ccc3[nH]c(=O)[nH]c3c1)C2=O (centres undefined)	none (no result: PKD1 kinase inh)
Cc1cc(O)ccc1C1(c2ccc(O)cc2C)OC(=O)c2ccccc21	none
COc1cccc(NC(=O)C2CC(=O)OC23CCOC(C)(C)C3)c1 (centres undefined)	LANA-H2B inh 13
Cc1cccn2c(=O)c3cc(C#N)c(=NC(=O)c4cccs4)n(CCCOC(C)C)c3nc12	none (no result: PKD1 kinase inh, Pemphigus Ab inh)
Cc1ccc(CSc2nnc(SCC(=O)N/N=C/C=C/c3ccco3)s2)cc1	GRK2 inh 83
CCCCCCCCCCCCCCCC[n+]1ccc(C(N)=O)cc1	none
CN(CC(=O)NCc1ccc(F)cc1)Cc1cccc(Cl)c1	none (no result: PKD1 kinase inh)
CCOc1ccc2nc(SCC(=O)NC3CCCc4ccccc43)sc2c1 (centres undefined)	Pemphigus Ab inh 64
Cc1cccn2c(=O)c3cc(C#N)c(=NC(=O)c4ccncc4)n(CCCOC(C)C)c3nc12	LANA-H2B inh 8.9
